Source: PubChem (National Center for Advancing Translational Sciences (NCATS))
Tau fibril FP: qHTS for Inhibitors of Tau Fibril Formation, Fluorescence Polarization. Microtubule-associated protein tau (Homo sapiens), P10636. K18 P301L tau heparin fibrillization, Alexa594 FP, 6 h. Potency, µM (highest dose often 57.7 µM), inactives show at the top dose activity, negative = inhibition, most hits filed as inhibitors. actives 0.39% (n = 280,000); further: potency means the concentration at half of the fitted maximal effect; nearly all actives have a fitted effect of over 55% in size
Target sequence (P10636 561-689 P618L limits assumed): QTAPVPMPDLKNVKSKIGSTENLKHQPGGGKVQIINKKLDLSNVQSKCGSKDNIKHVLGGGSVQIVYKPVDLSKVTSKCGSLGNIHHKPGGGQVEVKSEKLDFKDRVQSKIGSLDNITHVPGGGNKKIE
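Recombinant K18 P301L […], labeled with Alexa 594 at 0.24 uM over 15 uM unlabeled; heparin inducer 20 uM final; 37 C, 6 hr; FP endpoint.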
KDM4E inh: qHTS Assay for Inhibitors of Human Jumonji Domain Containing 2E (JMJD2E); Lysine-specific demethylase 4E (Homo sapiens), B2RXH2; JMJD2E catalytic domain, FDH-coupled NADH fluorescence (FDH is formaldehyde dehydrogenase); Potency, µM (doses to about 57.1 µM), for the others: top-dose activity change, negative = inhibition, hits mostly inhibitors; actives 1.6% (n = 230,000); active means well fitted inhibition curve with a large enough effect, not every such curve was filed as active; inconclusive means small, poorly fitted or top-dose-only effect, or another doubt; inactive means no such curve, though single readings can be large or run the other way;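 further: potency means the concentration at half of the fitted maximal effect; 0% = wells with enzyme and -100% = buffer wells without enzyme; nearly all actives have a fitted effect of over 50% in size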
Target sequence (B2RXH2 1-337 limits assumed): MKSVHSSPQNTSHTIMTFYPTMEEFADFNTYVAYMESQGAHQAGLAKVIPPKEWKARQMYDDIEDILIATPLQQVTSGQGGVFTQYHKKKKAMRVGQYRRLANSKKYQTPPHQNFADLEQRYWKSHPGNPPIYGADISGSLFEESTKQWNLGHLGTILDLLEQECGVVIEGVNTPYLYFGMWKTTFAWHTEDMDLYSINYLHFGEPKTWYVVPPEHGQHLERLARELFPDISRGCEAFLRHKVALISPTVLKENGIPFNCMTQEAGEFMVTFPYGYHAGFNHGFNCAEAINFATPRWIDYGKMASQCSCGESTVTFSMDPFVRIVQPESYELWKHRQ
Tau fibril ThT: qHTS for Inhibitors of Tau Fibril Formation, Thioflavin T Binding | AID 1460, 2008 | actives 2.1% (n = 270,000) | Potency, µM (series often up to 57.4 µM), for the others: top-dose activity, negative = inhibition, hits mostly inhibitors | Microtubule-associated protein tau (Homo sapiens), P10636 | recombinant tau K18 P301L, heparin-induced fibrillization, ThT fluorescence; further: potency means the concentration at half of the fitted maximal effect; nearly all actives have a fitted effect of over 55% in size
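In this qHTS, human K18 P301L tau is incubated with compound and heparin for 6 hr at 37 C, and Thioflavin T fluorescence then reports fibril load.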
FBPA coupling cs: qHTS Assay for Inhibitors of Fructose-1,6-bisphosphate Aldolase from Giardia Lamblia: Coupling assay counterscreen; AID 2472, 2010; coupling enzyme system counterscreen, AmpLite Red fluorescence; activity change, negative = inhibition, % at 58.2 µM, hits read low; actives 0.67% (n = 290,000); in the data active means activity change below about -30%
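Fluorescence at 525 nm excitation and 598 nm emission measured inhibition of the coupled detection system without aldolase. Compounds (at 57.5 uM final) were preincubated 10 min at room temperature with coupling enzyme reagent before a 20 min substrate/AmpLite Red step.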
Tau fluor counter: Counterscreen qHTS for Inhibitors of Tau Fibril Formation, Fluorescence Polarization. tau K18 P301L (four-repeat tau fragment) Alexa594 fluorescence, heparin fibrillization. actives 0.93% (n = 280,000). Potency, µM (doses to about 57.7 µM), for the others: at the highest dose activity change, negative = decrease. AID 1463, 2008; further: potency means the concentration at half of the fitted maximal effect; nearly all actives have a fitted effect of over 55% in size
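Human K18 P301L tau (15 uM unlabeled plus 0.24 uM Alexa 594-labeled, final) in 100 mM sodium acetate pH 7 was mixed with compound and 20 uM heparin and incubated 6 hr at 37 C.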
Sfp inh: qHTS Assay for Inhibitors of Bacillus subtilis Sfp phosphopantetheinyl transferase (PPTase); 4'-phosphopantetheinyl transferase ffp (Bacillus subtilis), Q9F4F7; Biochemical Sfp PPTase activity, qHTS; Potency, µM, without a hit: largest response in the series, negative = inhibition, actives largely listed as inhibitors; actives 3.5% (n = 310,000); AID 1490, 2009;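 further: the enzyme is Sfp with the accession as filed and its product quenches rhodamine fluorescence; potency means the concentration at half of the fitted maximal effect; 0% = enzyme reaction without inhibitor and -100% = no enzyme wells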
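Buffer: 50 mM Hepes-Na pH 7.6, 10 mM MgCl2, 0.01% Nonidet P-40, 0.01% BSA. Enzyme 15 nM, pre-exposed to compound 15 min; substrates then added and fluorescence change tracked over 30 min.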
Active calls of the source: *; u = inconclusive; x = not tested or not shown; [ ] = another dose, or the depositor's remark. Shown are actives, neighbours in structure and some others; about 5.3% of the full set was active somewhere. Unless noted, the call rests on the fitted dose curve; in most records, active means well fitted curve in the direction sought with a large enough effect; inconclusive means small, poorly fitted or top-dose-only effect, or another doubt; inactive means no such curve, though single readings can be large; an effect the other way counts as inactive or inconclusive. Unless noted, on the % scale 0 is the no-effect control and ±100 the full control effect.

SMILES	Tau fibril FP	KDM4E inh	Tau fibril ThT	FBPA coupling cs	Tau fluor counter	Sfp inh
Cc1ccc(CN2CCSc3ccc(C(=O)N4CCN(c5ncccn5)CC4)cc32)cc1	9%	u	u	-3	-24%	50µM*
COC(=O)N1[C@H](C)C=C[C@]1(Cc1ccccc1)C(=O)NCc1ccc(C)o1	u	-26%	u	-3	-6%	45µM*
CC[C@H](C)[C@@H](NC(=O)O[C@@H]1Cc2cc(OC)ccc2O[C@H]1c1cccc(OC)c1)C(=O)OC	4%	5%	-9%	-2	-14%	-9%
CCc1ccccc1Nc1cc(C(=O)NCCCN(C)C2CCCCC2)c2ccccc2n1	7%	x	-16%	x	u	x
Cc1cccc(-c2nc(SCC(=O)Nc3ccc4c(c3)OCO4)c(-c3ccccc3)[nH]2)c1	u	x	u	x	6.3µM*[quencher]	x
N#CC1=C(S)N=C(N)C(c2nc(-c3ccccc3)cs2)C12CCCC2 (stereo unspecified)	u	-5%	28µM*	-1	u	u
CCOc1ccc(NS(=O)(=O)c2ccc3[nH]cc(C(=O)N(C)Cc4ccccc4)c(=O)c3c2)cc1	-2%	x	-9%	x	-18%	x
CCOC(=O)c1c(-c2ccc(C)o2)csc1NC(=O)CSc1ncn[nH]1	-3%	0%	-18%	1	-29%	28µM*
O=C(NCc1cccnc1)c1ccc2c(c1)N(Cc1ccccc1)CCS2	8%	u	u	-4	u	50µM*
Cc1c(NC(=O)OCCNC(=O)Nc2ccccc2)sc(=S)n1C	4%	-3%	-17%	1	-9%	-24%
O=c1c(C(c2ccc(Cl)cc2)c2c(O)nc3n(c2=O)CCCS3)c(O)nc2n1CCCS2	u	4%	11µM*	10	-28%	-10%
CCCCc1nn2c(=O)cc(COC(=O)c3ccco3)nc2s1	-4%	x	u	x	-10%	x
COc1ccc(Cl)cc1NS(=O)(=O)c1ccc2[nH]c3c(c2c1)CCCC3	0%	x	1%	x	8.9µM*[quencher]	x
Cc1cc(C)cc(N2CCn3c2nc2c3c(=O)n(CCc3ccccc3)c(=O)n2C)c1	2%	x	-4%	x	-3%	x
COc1ccc(-n2nc([N+](=O)[O-])c(=NCCC3=CCCCC3)n2O)cc1	15%	-9%	7.9µM*	0	u	-6%
COc1ccc(-c2cc(-c3ccccc3)nc(SCC(=O)Nc3ncc(C)s3)c2C#N)cc1	u	u	-1%	-3	-22%	14%
Cc1cccc(OCCn2c(SCC(=O)O)nc3ccccc32)c1	8%	x	3%	x	12%	x
O=C1S/C(=C\c2ccc(N3CCOCC3)o2)C(=O)N1Cc1c(F)cccc1Cl	4%	-13%	u	-41*	-10%	2.8µM*
CN1C(=CC=C2C=C(I)C(=O)C(I)=C2)C(C)(C)c2ccccc21	u	0%	2.2µM*	18	0.71µM*[fluorescent]	89µM*
CCC(=O)N1c2ccccc2CC1C(=O)NCCc1ccccc1Cl (stereo unspecified)	1%	x	5%	x	0%	x
O=C(CSc1nc(=O)n(Cc2ccncc2)c2c1CCC2)Nc1cccc(F)c1	-15%	x	-5%	x	-3%	x
C=CCSc1nnc2nc3[nH]c4c(C)cccc4c3nn12	8%	-4%	16µM*	7	-15%	-6%
CCN(CC)C(=O)C1CCCN(Cc2ccc(OC)c(C)c2C)C1 (stereo unspecified)	5%	u	3%	1	3%	50µM*
Cc1cc(C)nc(NS(=O)(=O)c2ccc(NC(=S)NC(=O)c3cccnc3)cc2)n1	-9%	1%	-1%	0	-5%	40µM*
CNc1ccc(-c2nc3ccccc3s2)cc1	x	x	x	-9	x	u
SMILES	Tau fibril FP	KDM4E inh	Tau fibril ThT	FBPA coupling cs	Tau fluor counter	Sfp inh
CCc1cccc(C)c1NC(=O)CN1C(=O)c2ccccc2Sc2ncccc21	10%	x	-7%	x	1%	x
COc1ccccc1CNc1nc(C)c(C(C)=O)s1	x	x	x	1	x	u
Cc1cc2cc(CN(CCCN3CCOCC3)C(=O)NC3CCCCC3)c(=O)[nH]c2cc1C	-4%	u	2%	-21	1%	45µM*
CC(C)(C)C(=O)N1CCN(c2ccc([N+](=O)[O-])c(NCc3cccnc3)c2)CC1	1%	1%	u	0	4%	1%
COc1cc(-c2nc(-c3ccccc3)c(-c3cccs3)[nH]2)cc(OC)c1O	9%	u	u	0	14µM*[quencher]	1%
C=CCNC(=O)/C(C#N)=C\c1cc(Cl)c(O)c(OCC)c1	7%	u	u	-5	-11%	1%
CS(=O)(=O)N(CC(=O)NCc1ccco1)Cc1ccc(Cl)cc1	-8%	-2%	-16%	1	6%	28µM*
Cc1c(Cc2ccccc2)sc(NC(=O)C(C)(C)C)c1C(N)=O	-21%	-10%	u	-7	u	20µM*
C=C[C@@]1(C)CC[C@H]2C(=CC[C@@H]3[C@]2(C)CCC[C@@]3(C)C(=O)O)C1	x	x	x	11	x	11%
Cc1ccccc1NC(=S)NC(NC(=O)COc1ccccc1)C(Cl)(Cl)Cl (stereo unspecified)	u	3%	14µM*	0	-19%	12%
Brc1ccc(/C=N/Nc2ccc3ccccc3n2)cc1	-7%	u	u	-3	u	u
O=C(O)C[C@@H]1C(=O)O[C@@H]2C(COC(=O)c3cc(O)c(O)c(O)c3)O[C@@H](OC(=O)c3cc(O)c(O)c(O)c3)[C@@H](OC(=O)c3cc(O)c(O)c4c3[C@H]1[C@H](O)C(=O)O4)[C@H]2OC(=O)c1cc(O)c(O)c(O)c1 (stereo partly specified)	-17%	0.71µM*	u	-23	u	45µM*
COc1ccc(-n2nc3cc(C)c(N)cc3n2)cc1Cl	x	x	x	-4	x	79µM*
c1ccc(-c2nnc(CN3CCCCC3)o2)cc1	x	x	x	-1	x	u
CCOC(=O)c1c(NC(=O)CSc2nnnn2-c2ccc(OC)cc2)sc(C)c1C	u	-2%	32µM*	-8	-27%	5µM*
Cc1ccc(OCCn2cc(/C=C/C(=O)O)c3ccccc32)cc1	x	x	x	1	x	4%
